Assay results taken from PubChem BioAssay (Tox21).
Unmarked numbers belong to inactive results. Calls of active or inactive are those of the source. Calls follow the shape of the dose curve; as a rule, active = well fitted curve in the direction sought with a large enough effect in the repeat runs; inconclusive = weak or mixed curves; inactive = flat fitted curve, though single readings scatter.

Experiment: qHTS assay to test for compound auto fluorescence at 590 nm (red) in HepG2 cells (AID 720674)
Settings: HepG2 autofluorescence, red 540/590 nm, 1 h; series mostly up to 91.3 µM; fluorescence, relative to Rose Bengal: at the top concentration
Outline: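 Rose Bengal sodium served as the red fluorophore standard. HepG2 monolayers (overnight attachment, MEM with 10% FBS) were exposed to test compounds for 1 hr at 37 C and read at Ex 540/Em 590 nm.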
% is scaled to controls: 0 for no effect and ±100 for the full control effect.

Row | Compound | fluorescence, relative to Rose Bengal | outcome
1 | CCc1ccccc1N | 0.444% | 
2 | Cc1cccc(C)c1NC1=NCCCS1 | 0.907% [at 46 µM] | 
3 | C[CH2][Hg][S]c1ccccc1C(=O)O |  | inactive
4 | CC1(C)[C@H](C(=O)O[C@H](C#N)c2cccc(Oc3ccccc3)c2)[C@@H]1C=C(Br)Br |  | inactive
5 | [Cl-].[Cl-].[Hg+2] |  | inactive
6 | CN1C(=O)CN=C(c2ccccc2)c2cc([N+](=O)[O-])ccc21 | 0.0836% [at 46 µM] | 
7 | C=CCN1C[C@H](C)N([C@H](c2ccc(C(=O)N(CC)CC)cc2)c2cccc(OC)c2)C[C@H]1C | 0.604% [at 46 µM] | 
8 | COc1ccc(C(=O)c2c(C)n(CCN3CCOCC3)c3ccccc23)cc1 | -0.346% [at 46 µM] | 
9 | O=CC=O |  | inactive
10 | C=C(C)C(=O)OCCCCOC(=O)C(=C)C | -0.0332% | 
11 | CCCCCBr | -0.0496% [at 95.7 µM] | 
12 | CC(C)[C@@H](C(=O)O[C@@H](C#N)c1cccc(Oc2ccccc2)c1)c1ccc(Cl)cc1 |  | inactive
13 | Nc1ccccc1C(=O)OCCc1ccccc1 |  | inactive
14 | O=C(O)C(O)C(O)C(=O)O (centres undefined) | 0.0668% | 
15 | CC(C)(C)N(NC(=O)c1ccc(Cl)cc1)C(=O)c1ccccc1 | 0.0891% | 
16 | COP(=O)(OC)OC(Br)C(Cl)(Cl)Br (centres undefined) |  | inactive
17 | Cc1ncc(C[n+]2csc(CCO)c2C)c(N)n1 |  | inactive
18 | Nc1ccc2c(c1)Cc1ccccc1-2 | -0.156% | 
19 | CCC(C)(C)O | 0.251% | 
20 | CCC1(CCC(C)C)C(=O)NC(=O)NC1=O | 0.107% | 
21 | CN1CC[C@]23c4c5ccc(O)c4O[C@H]2[C@@H](O)C=C[C@H]3[C@H]1C5 | 0.262% | 
22 | NP(N)(=O)NC(=O)c1ccc(F)cc1 | 0.0056% [at 46 µM] | 
23 | CN(C)c1ccc(N=O)cc1 |  | inactive
24 | C[Si](Cn1cncn1)(c1ccc(F)cc1)c1ccc(F)cc1 |  | inactive
